Assay [1] concerns Tyrosine-protein kinase ABL1 (Homo sapiens), P00519 [T315I]. The settings on record: at 1 µM.
Assay [2] concerns Tyrosine-protein kinase ABL1 (Homo sapiens), P00519 [Y253F]. Particulars: at 0.1 µM.
Assay [3] shares this test system. Particulars: at 1 µM.
Assay [4] concerns the target Tyrosine-protein kinase ABL1 (Homo sapiens) (UniProt P00519). The settings on record: at 0.1 µM.
The target is the same in assay [5]. Particulars: at 1 µM.
The target in assay [6] is ALK tyrosine kinase receptor (Homo sapiens) (UniProt Q9UM73). Particulars: at 0.1 µM.
Assay [7] shares this target. The settings on record: at 1 µM.
Assay [8] addresses Tyrosine-protein kinase ABL2 (Homo sapiens) (UniProt P42684). The settings on record: at 0.1 µM.
Assay [9] shares this target. Particulars: at 1 µM.
Assay [10] concerns the target Tyrosine-protein kinase receptor UFO (Homo sapiens) (UniProt P30530). The settings on record: at 0.1 µM.
The target is the same in assay [11]. The settings on record: at 1 µM.
For assay [12], the target named is Tyrosine-protein kinase Blk (Homo sapiens) (UniProt P51451). Particulars: at 0.1 µM.
The target is the same in assay [13]. The settings on record: at 1 µM.
Assay [14] addresses T1, Cytoplasmic tyrosine-protein kinase BMX (Homo sapiens) (UniProt P51813).
T1 sequence (whole entry): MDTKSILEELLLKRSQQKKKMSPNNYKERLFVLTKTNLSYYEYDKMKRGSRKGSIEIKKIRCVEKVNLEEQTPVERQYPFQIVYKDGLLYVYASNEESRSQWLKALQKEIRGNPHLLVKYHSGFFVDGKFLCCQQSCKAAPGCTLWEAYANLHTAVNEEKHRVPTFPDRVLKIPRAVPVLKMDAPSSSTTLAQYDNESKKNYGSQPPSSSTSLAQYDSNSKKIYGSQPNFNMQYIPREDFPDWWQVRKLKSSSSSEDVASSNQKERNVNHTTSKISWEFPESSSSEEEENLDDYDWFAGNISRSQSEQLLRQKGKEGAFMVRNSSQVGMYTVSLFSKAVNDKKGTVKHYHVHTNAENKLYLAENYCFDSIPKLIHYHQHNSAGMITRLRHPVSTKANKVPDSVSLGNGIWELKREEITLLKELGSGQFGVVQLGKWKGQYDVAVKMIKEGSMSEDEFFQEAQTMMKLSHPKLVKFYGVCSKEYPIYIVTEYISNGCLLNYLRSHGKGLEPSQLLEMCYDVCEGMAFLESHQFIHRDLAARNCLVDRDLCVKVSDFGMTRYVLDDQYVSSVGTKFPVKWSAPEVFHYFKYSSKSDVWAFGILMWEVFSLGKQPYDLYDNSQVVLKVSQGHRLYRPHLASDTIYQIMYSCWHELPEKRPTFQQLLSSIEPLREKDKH
The settings on record: at 0.1 µM.

Assay [15] concerns the target T1, Cytoplasmic tyrosine-protein kinase BMX (Homo sapiens). The settings on record: at 1 µM.
In assay [16] the target is Protein-tyrosine kinase 6 (Homo sapiens) (UniProt Q13882). Particulars: at 0.1 µM.
Assay [17] shares this target. Particulars: at 1 µM.
Assay [18] has as its target Tyrosine-protein kinase BTK (Homo sapiens) (UniProt Q06187). Particulars: at 0.1 µM.
Assay [19] has the same target. The settings on record: at 1 µM.
Assay [20] deals with Tyrosine-protein kinase CSK (Homo sapiens) (UniProt P41240). Particulars: at 0.1 µM.

A word on the inhibition: it is the change of the read-out against control, counted positive when it falls.

Tyrosine-protein kinase BTK (Homo sapiens), sequence (Q06187 whole entry): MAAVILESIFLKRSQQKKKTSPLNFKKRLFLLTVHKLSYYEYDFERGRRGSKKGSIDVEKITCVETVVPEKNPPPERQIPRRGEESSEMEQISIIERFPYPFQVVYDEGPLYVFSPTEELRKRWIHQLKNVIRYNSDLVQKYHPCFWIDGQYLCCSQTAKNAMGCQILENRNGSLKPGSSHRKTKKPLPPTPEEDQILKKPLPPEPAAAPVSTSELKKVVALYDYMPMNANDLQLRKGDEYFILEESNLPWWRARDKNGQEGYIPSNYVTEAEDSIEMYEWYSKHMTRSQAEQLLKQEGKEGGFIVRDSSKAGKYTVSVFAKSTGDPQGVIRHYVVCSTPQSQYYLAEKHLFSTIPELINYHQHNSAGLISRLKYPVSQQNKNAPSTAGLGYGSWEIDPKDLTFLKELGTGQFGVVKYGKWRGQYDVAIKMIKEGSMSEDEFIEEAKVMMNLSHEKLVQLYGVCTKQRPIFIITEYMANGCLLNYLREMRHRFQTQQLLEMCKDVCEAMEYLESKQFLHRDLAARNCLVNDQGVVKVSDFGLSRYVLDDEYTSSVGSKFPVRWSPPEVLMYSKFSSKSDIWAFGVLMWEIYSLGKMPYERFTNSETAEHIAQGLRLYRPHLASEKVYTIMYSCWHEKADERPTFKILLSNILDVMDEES
ALK tyrosine kinase receptor (Homo sapiens), sequence (Q9UM73 19-1620 limits assumed): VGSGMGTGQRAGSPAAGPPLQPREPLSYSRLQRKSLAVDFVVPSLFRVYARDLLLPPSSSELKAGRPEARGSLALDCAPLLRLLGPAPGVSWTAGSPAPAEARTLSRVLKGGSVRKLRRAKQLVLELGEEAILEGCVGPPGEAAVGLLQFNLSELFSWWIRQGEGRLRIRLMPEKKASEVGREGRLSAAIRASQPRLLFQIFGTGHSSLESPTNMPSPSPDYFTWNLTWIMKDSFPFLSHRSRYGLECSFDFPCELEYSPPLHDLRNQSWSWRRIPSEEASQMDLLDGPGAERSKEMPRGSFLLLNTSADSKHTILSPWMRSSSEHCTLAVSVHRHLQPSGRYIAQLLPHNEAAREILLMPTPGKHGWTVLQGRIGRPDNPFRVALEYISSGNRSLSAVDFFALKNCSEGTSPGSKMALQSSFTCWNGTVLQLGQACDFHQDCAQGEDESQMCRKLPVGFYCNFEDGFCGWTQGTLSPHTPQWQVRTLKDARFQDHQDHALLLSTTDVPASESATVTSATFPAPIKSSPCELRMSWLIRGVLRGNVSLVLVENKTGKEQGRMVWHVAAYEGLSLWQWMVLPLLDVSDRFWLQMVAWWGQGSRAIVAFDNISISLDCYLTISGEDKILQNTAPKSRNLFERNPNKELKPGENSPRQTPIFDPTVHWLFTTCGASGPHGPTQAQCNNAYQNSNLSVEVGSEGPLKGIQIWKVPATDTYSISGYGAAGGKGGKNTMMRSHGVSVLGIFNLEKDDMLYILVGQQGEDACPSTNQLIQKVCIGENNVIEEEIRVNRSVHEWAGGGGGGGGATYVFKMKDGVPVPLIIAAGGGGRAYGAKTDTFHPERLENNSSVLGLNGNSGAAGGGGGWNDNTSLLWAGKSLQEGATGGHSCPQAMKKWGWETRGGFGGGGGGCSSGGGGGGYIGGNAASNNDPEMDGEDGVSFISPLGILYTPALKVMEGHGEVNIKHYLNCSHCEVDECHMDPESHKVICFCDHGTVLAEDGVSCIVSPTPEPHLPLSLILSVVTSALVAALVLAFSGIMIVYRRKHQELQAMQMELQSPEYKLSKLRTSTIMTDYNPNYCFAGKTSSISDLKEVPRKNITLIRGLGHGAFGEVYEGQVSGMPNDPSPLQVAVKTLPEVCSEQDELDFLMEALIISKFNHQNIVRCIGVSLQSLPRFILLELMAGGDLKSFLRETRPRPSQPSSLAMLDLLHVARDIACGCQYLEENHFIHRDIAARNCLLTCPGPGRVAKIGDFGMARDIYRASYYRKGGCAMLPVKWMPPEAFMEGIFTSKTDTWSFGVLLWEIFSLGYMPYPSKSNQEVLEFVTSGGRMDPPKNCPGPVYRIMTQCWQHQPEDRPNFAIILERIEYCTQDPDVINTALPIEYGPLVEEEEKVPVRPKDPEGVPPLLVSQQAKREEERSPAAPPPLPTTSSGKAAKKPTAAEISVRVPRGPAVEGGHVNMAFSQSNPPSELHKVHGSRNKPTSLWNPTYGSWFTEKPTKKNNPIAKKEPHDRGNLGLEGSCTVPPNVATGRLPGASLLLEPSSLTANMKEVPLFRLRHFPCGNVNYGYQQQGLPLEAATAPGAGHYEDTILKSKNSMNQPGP
Tyrosine-protein kinase ABL2 (Homo sapiens), sequence (P42684 whole entry): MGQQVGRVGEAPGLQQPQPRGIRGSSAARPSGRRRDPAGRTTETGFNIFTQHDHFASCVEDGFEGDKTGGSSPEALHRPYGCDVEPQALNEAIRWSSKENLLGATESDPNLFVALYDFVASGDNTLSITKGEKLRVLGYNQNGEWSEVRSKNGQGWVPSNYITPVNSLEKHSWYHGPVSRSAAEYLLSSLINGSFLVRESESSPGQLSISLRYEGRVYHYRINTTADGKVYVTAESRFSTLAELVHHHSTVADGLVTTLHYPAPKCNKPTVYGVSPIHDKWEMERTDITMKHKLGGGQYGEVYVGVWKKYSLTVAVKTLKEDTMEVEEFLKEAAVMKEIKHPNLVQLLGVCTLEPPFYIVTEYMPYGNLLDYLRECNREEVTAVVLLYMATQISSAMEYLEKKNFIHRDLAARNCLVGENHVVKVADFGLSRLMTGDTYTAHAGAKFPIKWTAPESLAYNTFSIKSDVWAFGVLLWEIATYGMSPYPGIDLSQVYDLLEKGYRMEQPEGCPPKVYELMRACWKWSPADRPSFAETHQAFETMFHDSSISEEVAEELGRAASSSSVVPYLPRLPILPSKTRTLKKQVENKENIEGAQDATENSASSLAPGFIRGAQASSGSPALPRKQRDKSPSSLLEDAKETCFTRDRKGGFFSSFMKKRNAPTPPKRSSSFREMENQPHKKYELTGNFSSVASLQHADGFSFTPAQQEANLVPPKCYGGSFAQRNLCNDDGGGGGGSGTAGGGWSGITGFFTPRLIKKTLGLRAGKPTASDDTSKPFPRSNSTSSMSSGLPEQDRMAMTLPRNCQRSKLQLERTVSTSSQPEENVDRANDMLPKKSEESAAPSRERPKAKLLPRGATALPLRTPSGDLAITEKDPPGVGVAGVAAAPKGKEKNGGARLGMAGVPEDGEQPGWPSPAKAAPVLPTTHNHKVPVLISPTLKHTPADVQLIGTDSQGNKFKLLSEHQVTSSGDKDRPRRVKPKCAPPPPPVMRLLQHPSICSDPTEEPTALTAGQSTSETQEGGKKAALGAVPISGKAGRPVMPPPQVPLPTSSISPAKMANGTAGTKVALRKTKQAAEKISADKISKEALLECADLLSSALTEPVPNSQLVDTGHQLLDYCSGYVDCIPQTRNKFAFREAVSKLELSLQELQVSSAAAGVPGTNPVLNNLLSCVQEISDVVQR
Tyrosine-protein kinase Blk (Homo sapiens), sequence (P51451 2-505 limits assumed): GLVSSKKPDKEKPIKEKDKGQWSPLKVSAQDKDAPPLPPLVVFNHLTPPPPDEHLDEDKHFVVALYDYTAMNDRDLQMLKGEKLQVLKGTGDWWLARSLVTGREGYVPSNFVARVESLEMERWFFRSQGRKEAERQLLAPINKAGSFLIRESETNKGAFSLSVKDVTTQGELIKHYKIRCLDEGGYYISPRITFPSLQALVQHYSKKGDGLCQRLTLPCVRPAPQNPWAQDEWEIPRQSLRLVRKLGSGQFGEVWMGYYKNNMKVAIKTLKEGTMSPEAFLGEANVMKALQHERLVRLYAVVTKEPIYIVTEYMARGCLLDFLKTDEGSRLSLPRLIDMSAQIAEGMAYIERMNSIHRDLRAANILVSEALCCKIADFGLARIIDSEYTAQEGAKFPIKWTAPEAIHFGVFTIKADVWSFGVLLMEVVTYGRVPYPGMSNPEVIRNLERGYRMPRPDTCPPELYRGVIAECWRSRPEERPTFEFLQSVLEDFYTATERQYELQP
Tyrosine-protein kinase receptor UFO (Homo sapiens), sequence (P30530 whole entry): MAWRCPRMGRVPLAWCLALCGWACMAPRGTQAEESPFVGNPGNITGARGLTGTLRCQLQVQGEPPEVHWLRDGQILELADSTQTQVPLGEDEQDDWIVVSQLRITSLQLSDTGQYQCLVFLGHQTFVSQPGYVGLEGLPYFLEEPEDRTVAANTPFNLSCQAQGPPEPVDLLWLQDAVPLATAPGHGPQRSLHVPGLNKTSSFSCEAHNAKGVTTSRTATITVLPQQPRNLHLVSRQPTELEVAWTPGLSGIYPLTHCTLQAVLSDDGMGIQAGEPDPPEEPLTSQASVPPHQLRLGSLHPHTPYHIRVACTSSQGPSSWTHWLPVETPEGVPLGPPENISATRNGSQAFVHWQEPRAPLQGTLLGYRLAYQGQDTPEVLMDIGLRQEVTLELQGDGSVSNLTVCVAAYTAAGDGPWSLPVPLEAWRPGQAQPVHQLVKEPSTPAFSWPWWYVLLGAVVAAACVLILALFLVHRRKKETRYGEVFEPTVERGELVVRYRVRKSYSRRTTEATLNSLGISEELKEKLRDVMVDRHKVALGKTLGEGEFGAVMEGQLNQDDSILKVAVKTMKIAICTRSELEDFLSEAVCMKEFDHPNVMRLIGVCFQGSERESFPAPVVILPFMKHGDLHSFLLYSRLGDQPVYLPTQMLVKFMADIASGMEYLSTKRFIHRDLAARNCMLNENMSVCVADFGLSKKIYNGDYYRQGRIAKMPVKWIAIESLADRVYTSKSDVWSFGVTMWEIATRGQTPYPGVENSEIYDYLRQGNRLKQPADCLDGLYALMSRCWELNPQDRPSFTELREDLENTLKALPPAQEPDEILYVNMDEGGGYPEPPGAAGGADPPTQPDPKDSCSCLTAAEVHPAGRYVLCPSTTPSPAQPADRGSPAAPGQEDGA

Take `O=C1Nc2ccc(I)cc2C1=Cc1cc(Br)c(O)c(Br)c1`: the inhibition in [1] is 2.95%; in assay [2], 1.68%; in assay [3] it was 5.83%; in assay [4], 5.59%; in [5], 6.33%; in assay [6], 3.04%. The inhibition was 4.7% in assay [7]; 4.07% in assay [8]; 6.48% in [9]; -5.83% in assay [10]; -7.49% in assay [11]; 1.48% in assay [12]. The inhibition in [13] was 3.74%; in [14], 2.64%; in assay [15] it was 7.27%; in [16], 3.26%; in assay [17] it was 6.68%; in assay [18], -1.22%. The inhibition was -0.86% in [19] and -2.19% in assay [20].
As to `COc1cc2ncn(-c3cc(OCCc4ccccc4)c(C(N)=O)s3)c2cc1OC`, the inhibition in [1] was 8.39%; in [2], 3.32%; in [3], 9.56%; in assay [4], 2.3%; in [5] it was 13.7%; in assay [6] it was 1.95%. Further, the inhibition in assay [7] is 5.89%; in assay [8], 2.26%; in assay [9], 8.26%; in [10], -5.54%; in [11], -2.35%; in [12], 1.59%. The inhibition in assay [13] is 6.17%; in [14] it was -0.54%; in assay [15], 3.43%; in [16] it was -0.83%; in assay [17], 4.33%; in assay [18] it was 1.12%. Further, the inhibition in [19] is 0.02%; in [20] it was 2.97%.
In the case of `CCc1nccc2c1nc(-c1nonc1N)n2CC`, the inhibition in assay [1] is -0.14%; in assay [2], 2.18%; in assay [3] it was 2.26%; in assay [4], 1.88%; in assay [5] it was 7.3%; in assay [6], 0.99%. Moreover, the inhibition in [7] was 0.3%; in assay [8], 2.12%; in assay [9] it was 9.26%; in assay [10], -0.45%; in assay [11], 2.17%; in assay [12], 0.44%. For the same molecule, the inhibition in assay [13] was 1.64%; in assay [14], -1.94%; in [15], 2.51%; in assay [16] it was -3.14%; in assay [17], -0.37%; in assay [18] it was -0.56%. For the same molecule, the inhibition in assay [19] was determined as 0.41%; in assay [20] it was 1.3%.
Turning to `NS(=O)(=O)c1ccc(N/N=C2\C(=O)Nc3ccc(-c4cnco4)cc32)cc1`, the inhibition in assay [1] was 19.9%; in assay [2] it was 3.03%; in assay [3] it was 13.4%; in [4], -0.39%; in [5], 9.41%; in [6], -3.07%. Also, the inhibition is -0.11% in assay [7]; -0.55% in [8]; 9.88% in assay [9]; -3.81% in assay [10]; -1.27% in assay [11]; -1.23% in assay [12]. In addition, the inhibition in [13] is 10.4%; in [14], 0.98%; in assay [15], 5.77%; in [16], 3.53%; in assay [17], 4.99%; in [18] it was -4.28%. The inhibition in assay [19] was -2.57%; in [20], 2.16%.
Take `Fc1ccc(-c2ncn(C3CCNCC3)c2-c2ccnc(Oc3ccc(Oc4ccccc4)cc3)n2)cc1`: the inhibition came to 1.98% in [1]; 1.99% in assay [2]; 2.86% in assay [3]; 3.87% in assay [4]; 2.97% in [5]; 4.84% in [6]. Besides, the inhibition in assay [7] was 4.48%; in [8], 2.96%; in [9], 3.58%; in assay [10], -7.4%; in [11], -7.71%; in [12] it was 3.8%. Besides, the inhibition is 3.79% in [13]; 3.11% in [14]; 6.45% in assay [15]; 1.09% in assay [16]; 1.93% in assay [17]; -2.01% in [18]. Also, the inhibition in [19] came out at 0.33%; in assay [20], 0.47%.
On to `Nc1nccc(-c2c(-c3ccc(F)cc3)ncn2C2CCC(O)CC2)n1` (stereo not given), for which the inhibition was 42.7% in assay [1]; 1.83% in [2]; 24.4% in [3]; 1.2% in [4]; 36.8% in assay [5]; -2.24% in [6]. The inhibition in assay [7] is 2.88%; in [8] it was 0.37%; in assay [9] it was 30.3%; in [10] it was 2.47%; in assay [11] it was 6.29%; in assay [12], 0.25%. Moreover, the inhibition was 5.98% in assay [13]; -2.32% in assay [14]; 3.78% in assay [15]; 1.95% in assay [16]; 14% in [17]; -0.78% in assay [18]. The inhibition in assay [19] was 1.08%; in assay [20], -1.06%.

The values above are taken from ChEMBL document CHEMBL1961873, “Compounds: GSK PKIS; Assays: Nanosyn kinase panel” (2012).
